Experimental findings from PubChem BioAssay (NCATS) are described below.

In general, viability refers to a read-out of living cells in per cent, often relative to untreated cells.

Results filed as inconclusive are left out. Unmarked numbers belong to inactive results. Active and inactive are the calls of the source. The call rests on the fitted dose curve; in most records, active means well fitted curve in the direction sought with a large enough effect; inconclusive means small, poorly fitted or top-dose-only effect, or another doubt; inactive means no such curve, though single readings can be large; an effect the other way counts as inactive or inconclusive.
Potency means the concentration at half of the fitted maximal effect.

The first test in a line: Quantitative High-Throughput drug screen in 47 multiple myeloma cell lines against the NCATS MIPE library collection: NCIH929_DSMZ cell viability assay (AID 1918978). Further: nearly all actives have a fitted effect of over 35% in size. The conditions noted are these: NCI-H929 myeloma viability, CellTiter-Glo ATP, 48 h; series mostly up to 45.8 µM; viability, % of control: at the top concentration. A digest of the protocol:
(§1)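 500 cells/well per myeloma line exposed to pinned MIPE 4.0 compounds for 48 h at 37 °C, 5% CO2. Viability read as ATP by CellTiter-Glo luminescence, normalised to DMSO-only (100%) and media-only (0%) wells.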
In general terms: Cellular ATP, detected with luciferase, serves as a proxy for viable cell number.
For `N#CC(=C1Nc2ccccc2S1)c1ccnc(OCc2ccc(CN3CCOCC3)cc2)n1`, the Potency was 4.69 µM (active).

On to `CC1(C)[C@H]2CC[C@]3(C)[C@@H](C(=O)C=C4[C@@H]5C[C@@](C)(C(=O)O)CC[C@]5(C)CC[C@]43C)[C@@]2(C)CC[C@@H]1O`, for which the “viability, % of control” value was 115%. Still for that read-out and setting: to `CN(C)N=Nc1nc[nH]c1C(N)=O` belongs 116%. As for `COc1ccc2cc1Oc1ccc(cc1)C[C@H]1c3cc(c(OC)cc3CCN1C)Oc1c(OC)c(OC)cc3c1[C@H](C2)N(C)CC3`, the Potency is 20.9 µM (active). As to `COc1cc2c(cc1OC)[C@@H]1Cc3ccc(OC)c(OC)c3CN1CC2`, the “viability, % of control” value is 105%. Take `O=C(Nc1cccc(Cl)c1)Nc1ncc(CCNc2ncnc3ccsc23)s1`: the Potency was 7.43 µM (active). Same read-out and setting: as for `COC1CCC(C(=O)c2ccc3nc4c(cc3c2)CCCO4)CC1` (stereo not given), the figure is 23.5 µM (active); as for `C=C1[C@H](n2cnc3c(=O)[nH]c(N)nc32)C[C@H](O)[C@H]1CO`, 20.9 µM (active).

Turning to `Cc1ccc(C2=Nc3ccc(Cl)cc3OC2)cc1`, the “viability, % of control” value is 119%. Consider `CC1(C)C(N(O)C(=O)Nc2ccc(Cl)cc2)N(c2ccc(Cl)cc2)C(=O)N1CC(=O)NN=CC=Cc1ccc([N+](=O)[O-])o1` (stereo not given), for which the Potency was 7.43 µM (active). Consider `NCC1CCC(C(=O)O)CC1` (stereo not given), for which the “viability, % of control” value is 108%. For the compound `Fc1ccc(CNc2ncnc3ccc(F)cc23)cc1`, the Potency is 16.6 µM (active).

The nature of a further test: Quantitative High-Throughput drug screen in 47 multiple myeloma cell lines against the NCATS MIPE library collection: OCIMY1_PLB cell viability assay (AID 1918979). Further: nearly all actives have a fitted effect of over 35% in size. The conditions noted are these: OCI-MY1 myeloma viability, CellTiter-Glo ATP, 48 h; series mostly up to 45.8 µM; viability: at the top concentration. A digest of the protocol:
as §1
As to `CC(C)=CCCC(C)=CCCC(C)=CCCC(C)=CCCC(C)=CCCC(C)=CCCC(C)=CCCC(C)=CCCC(C)=CCO`, the “viability” value was 112%. Consider `CCCCC[C@H](O)C=C[C@H]1[C@H](O)CC(=O)[C@H]1CCCCCCC(=O)O`, for which the “viability” value was 87.3%. Same read-out and setting: as for `OC[C@H]1O[C@@H](O[C@H]2[C@@H](O)[C@@](O)(CO)O[C@@H]2CO)[C@H](O)[C@@H](O)[C@@H]1O`, the figure is 114%. Consider `CCNC(=O)Nc1ccc(Oc2ncnc(N)c2C=NOC)cc1Cl`, for which the Potency was 23.5 µM (active). On to `NS(=O)(=O)c1cc(Cl)c(Cl)c(S(N)(=O)=O)c1`, for which the “viability” value was 111%. On the same count and under the same terms, to `COc1cc(F)c(C(C)C)cc1-c1ccc(C(F)(F)F)cc1CN1C(=O)O[C@H](c2cc(C(F)(F)F)cc(C(F)(F)F)c2)[C@@H]1C` belongs 115%. Take `CC(C)C[C@@H](C(=O)N[C@H](C(=O)OC1CCCC1)c1ccccc1)[C@H](O)C(=O)NO`: the Potency was 16.6 µM (active). With `Cc1csc(-c2nnc(Nc3ccc(Oc4ncccc4-c4ccnc(N)n4)cc3)c3ccccc23)c1`, the Potency is 5.26 µM (active). For the compound `O=C(Nc1cccc(C(F)(F)F)c1)Nc1cc(S(=O)(=O)NC2CC2)ccc1-c1ccsc1`, the “viability” value was 97.4%. Take `CCN1C[C@H](C)n2c(c(O)c3c(=O)n(Cc4ccc(F)c(Cl)c4)nc(C(=O)NC)c32)C1=O`: the “viability” value was 106%.

For the compound `CC(C)(O)CC(=O)NCCn1ccc2ncnc(Nc3ccc(Oc4cccc(C(F)(F)F)c4)c(Cl)c3)c21`, the “viability” value is 104%. Still for that read-out and setting: as for `CCC(=O)OCC(=O)[C@@]1(OC(=O)CC)[C@@H](C)C[C@@H]2[C@H]3CCC4=CC(=O)C=C[C@]4(C)[C@@]3(F)[C@@H](O)C[C@@]21C`, the figure is 100%. The same measure, in the same setting: as for `OCCn1cc(-c2ccc3c(c2)CCC3=NO)c(-c2ccncc2)n1`, the figure is 93.8%.

`C[C@@H]1CC=CC=CC=CC=C[C@@H](O[C@@H]2O[C@H](C)[C@@H](O)[C@H](N)[C@H]2O)C[C@@H]2O[C@](O)(C[C@@H](O)C[C@@H]3O[C@@H]3C=CC(=O)O1)C[C@H](O)[C@@H]2C(=O)O`: the Potency was 9.35 µM (active).

As to `CN(C)N=Nc1nc[nH]c1C(N)=O`, the “viability” value is 122%. `COc1ccc2cc1Oc1ccc(cc1)C[C@H]1c3cc(c(OC)cc3CCN1C)Oc1c(OC)c(OC)cc3c1[C@H](C2)N(C)CC3`: the Potency was 18.7 µM (active). As to `O=C(Nc1cccc(Cl)c1)Nc1ncc(CCNc2ncnc3ccsc23)s1`, the Potency is 5.9 µM (active). Take `C=C1[C@H](n2cnc3c(=O)[nH]c(N)nc32)C[C@H](O)[C@H]1CO`: the “viability” value is 128%.

As for `Cc1ccc(C2=Nc3ccc(Cl)cc3OC2)cc1`, the “viability” value is 121%. In the case of `CC1(C)C(N(O)C(=O)Nc2ccc(Cl)cc2)N(c2ccc(Cl)cc2)C(=O)N1CC(=O)NN=CC=Cc1ccc([N+](=O)[O-])o1` (stereo not given), the Potency is 8.33 µM (active). As to `NCC1CCC(C(=O)O)CC1` (stereo not given), the “viability” value is 119%. Consider `Fc1ccc(CNc2ncnc3ccc(F)cc23)cc1`, for which the Potency is 14.8 µM (active).

A short description of the next test: Quantitative High-Throughput drug screen in 47 multiple myeloma cell lines against the NCATS MIPE library collection: MM1S_ATCC cell viability assay (AID 1918980). Further: nearly all actives have a fitted effect of over 45% in size. To be noted: MM1S myeloma viability, CellTiter-Glo ATP luminescence, 48 h; series mostly up to 45.8 µM; viability (% of control): at the top concentration. A digest of the protocol: as §1
On to `CC(C)=CCCC(C)=CCCC(C)=CCCC(C)=CCCC(C)=CCCC(C)=CCCC(C)=CCCC(C)=CCCC(C)=CCO`, for which the “viability (% of control)” value was 125%. In the case of `CCCCC[C@H](O)C=C[C@H]1[C@H](O)CC(=O)[C@H]1CCCCCCC(=O)O`, the Potency is 3.32 µM (active). Consider `OC[C@H]1O[C@@H](O[C@H]2[C@@H](O)[C@@](O)(CO)O[C@@H]2CO)[C@H](O)[C@@H](O)[C@@H]1O`, for which the “viability (% of control)” value is 134%. Turning to `CCCCCCCCCCCCCCCC(=O)O[C@H]1[C@@H](O)[C@@H](O)[C@@H]([C@H](NC(=O)[C@@H]2C[C@@H](CCC)CN2C)[C@H](C)Cl)O[C@@H]1SC`, the Potency was 18.7 µM (active). On the same count and under the same terms, as for `COc1ccc(CCC(=O)Nc2nc3ccc(Cl)cc3s2)cc1OC`, the figure is 13.2 µM (active).

Consider `CC(C)CNc1ccnc(NCc2csc(-c3ccccc3)n2)n1`, for which the Potency is 20.9 µM (active). In the case of `NS(=O)(=O)c1cc(Cl)c(Cl)c(S(N)(=O)=O)c1`, the “viability (% of control)” value was 125%.

For the compound `O=C(Nc1ncc(SCCN2CCCC2)s1)[C@]1(c2ccc(S(=O)(=O)C3CC3)cc2)C[C@@H]1C1CCCCC1`, the Potency is 20.9 µM (active). As to `COc1ccc(Cn2ccc3ccc(C(=O)NO)cc32)cc1`, the Potency is 16.6 µM (active). On the same count and under the same terms, as for `CC(C)C[C@@H](C(=O)N[C@H](C(=O)OC1CCCC1)c1ccccc1)[C@H](O)C(=O)NO`, the figure is 20.9 µM (active); as for `CCCCC(C)(C)[C@H](O)C=C[C@H]1[C@H](O)CC(=O)[C@H]1CC=CCCCC(=O)O`, 14.8 µM (active). Regarding `O=C(O)CCC=CCC[C@@H]1[C@H](N2CCCCC2)[C@@H](O)C[C@@H]1OCc1ccc(-c2ccccc2)cc1`, the “viability (% of control)” value is 121%. Take `Cc1csc(-c2nnc(Nc3ccc(Oc4ncccc4-c4ccnc(N)n4)cc3)c3ccccc23)c1`: the Potency is 18.7 µM (active). The same measure, in the same setting: to `O=C(Nc1cccc(C(F)(F)F)c1)Nc1cc(S(=O)(=O)NC2CC2)ccc1-c1ccsc1` belongs 20.9 µM (active); to `O[C@@H](COc1cccc2ncccc12)CN1CCN(C2c3ccccc3[C@@H]3[C@H](c4ccccc42)C3(F)F)CC1` (stereo not given in full), 7.43 µM (active). With `CCN1C[C@H](C)n2c(c(O)c3c(=O)n(Cc4ccc(F)c(Cl)c4)nc(C(=O)NC)c32)C1=O`, the “viability (% of control)” value was 131%. Take `CC(C)(O)CC(=O)NCCn1ccc2ncnc(Nc3ccc(Oc4cccc(C(F)(F)F)c4)c(Cl)c3)c21`: the Potency was 0.332 µM (active). On the same count and under the same terms, as for `CN1CC(=O)NC1=NC(=O)Nc1cccc(Cl)c1`, the figure is 26.4 µM (active). On the same count and under the same terms, to `OCCn1cc(-c2ccc3c(c2)CCC3=NO)c(-c2ccncc2)n1` belongs 26.4 µM (active); to `C[C@@H]1CC=CC=CC=CC=C[C@@H](O[C@@H]2O[C@H](C)[C@@H](O)[C@H](N)[C@H]2O)C[C@@H]2O[C@](O)(C[C@@H](O)C[C@@H]3O[C@@H]3C=CC(=O)O1)C[C@H](O)[C@@H]2C(=O)O`, 20.9 µM (active). On the same count and under the same terms, as for `CCC[C@H](N[C@@H](C)C(=O)N1[C@@H]2CCCC[C@H]2C[C@H]1C(=O)O)C(=O)OCC`, the figure is 20.9 µM (active); as for `N#CC(=C1Nc2ccccc2S1)c1ccnc(OCc2ccc(CN3CCOCC3)cc2)n1`, 1.48 µM (active).

For `CC1(C)[C@H]2CC[C@]3(C)[C@@H](C(=O)C=C4[C@@H]5C[C@@](C)(C(=O)O)CC[C@]5(C)CC[C@]43C)[C@@]2(C)CC[C@@H]1O`, the “viability (% of control)” value was 126%. Still for that read-out and setting: as for `CN(C)N=Nc1nc[nH]c1C(N)=O`, the figure is 118%. In the case of `COc1ccc2cc1Oc1ccc(cc1)C[C@H]1c3cc(c(OC)cc3CCN1C)Oc1c(OC)c(OC)cc3c1[C@H](C2)N(C)CC3`, the Potency was 18.7 µM (active). On the same count and under the same terms, as for `COc1cc2c(cc1OC)[C@@H]1Cc3ccc(OC)c(OC)c3CN1CC2`, the figure is 2.96 µM (active); as for `O=C(Nc1cccc(Cl)c1)Nc1ncc(CCNc2ncnc3ccsc23)s1`, 16.6 µM (active). Same read-out and setting: as for `COC1CCC(C(=O)c2ccc3nc4c(cc3c2)CCCO4)CC1` (stereo not given), the figure is 20.9 µM (active). For `C=C1[C@H](n2cnc3c(=O)[nH]c(N)nc32)C[C@H](O)[C@H]1CO`, the Potency is 14.8 µM (active). The same measure, in the same setting: as for `CC1(C)C(N(O)C(=O)Nc2ccc(Cl)cc2)N(c2ccc(Cl)cc2)C(=O)N1CC(=O)NN=CC=Cc1ccc([N+](=O)[O-])o1` (stereo not given), the figure is 9.35 µM (active); as for `Fc1ccc(CNc2ncnc3ccc(F)cc23)cc1`, 14.8 µM (active).
